In PubChem BioAssay:
Activity calls are given as the source filed them. Unless noted, no rule for the calls is given here.

How the values were obtained:
[1] = A549 cell viability effects, profiling panel, calcein-AM fluorescence, 48 h, basal (AID 1162); details: higher = more signal; also: test concentration not given here
[2] = adipocyte viability effects, profiling panel, cell-based, 3T3-L1 adipocytes, calcein-AM fluorescence, 48 h, basal (AID 1163); details: 3T3-L1 adipocytes viability, higher = more signal; also: test concentration not given here
[3] = HepG2 cell viability effects, profiling panel, calcein-AM fluorescence, 48 h, basal (AID 1164); details: higher = more signal; also: test concentration not given here
[4] = MM1S cell viability effects, profiling panel, calcein-AM fluorescence, 48 h, basal (AID 1165); details: higher = more signal;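 also: viability of MM1S multiple myeloma cells under basal unstimulated conditions; test concentration not given here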
[5] = basal RPMI8226 viability, no added stimulus, profiling panel, cell-based, calcein-AM fluorescence, 48 h, PK04 Diversity Set (AID 1166); details: RPMI8226 myeloma viability, higher = more signal;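 also: cells grown under basal conditions without added stimulus; test concentration not given here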
[6] = basal HepG2 mitochondrial membrane potential changes, profiling panel, cell-based, JC-1 fluorescence, 24 h, 100 nL compound (AID 1167); details: higher = more signal; also: test concentration not given here
[7] = basal 3T3-L1 adipocyte mitochondrial potential changes, profiling panel, cell-based, JC-1 fluorescence, 3T3-L1 adipocytes, 24 h, 100 nL compound (AID 1168); details: JC-1 mitochondrial fluorescence, higher = more signal, called active from +8 up or from −8 down; also: test concentration not given here
[8] = basal RPMI8226 mitochondrial membrane potential changes, profiling panel, cell-based, JC-1 fluorescence, 24 h, 100 nL compound (AID 1169); details: RPMI8226 myeloma, JC-1 mitochondrial potential fluorescence, higher = more signal; also: test concentration not given here
[9] = basal MM1S mitochondrial membrane potential changes, profiling panel, cell-based, JC-1 fluorescence, 24 h, 100 nL compound (AID 1170); details: higher = more signal; also: test concentration not given here
[10] = A549 lung cancer cell viability effects, profiling panel, resazurin fluorescence, 24 h, PK04 Diversity Set (AID 1171); details: higher = more signal, called active from +8 up or from −8 down; also: test concentration not given here
[11] = HepG2 liver cancer cell viability effects, profiling panel, resazurin fluorescence, 24 h, PK04 Diversity Set (AID 1172); details: higher = more signal; also: test concentration not given here
[12] = basal S. cerevisiae growth modulation, no modifier, primary screen, OD600, strain BY4716, 24 h, basal condition (AID 1173); details: OD600, 24 h, higher = more signal, called active from +8 up or from −8 down
[13] = MM1S myeloma cell viability, profiling panel, resazurin fluorescence, basal, 24 h, PK04 Diversity Set (AID 1174); details: higher = more signal, called active from +8 up or from −8 down;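 also: MM1S multiple myeloma cell line; test concentration not given here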
[14] = molecular target: Dihydroorotate dehydrogenase (quinone), mitochondrial (Plasmodium falciparum (isolate 3D7)) (UniProt Q08210); assay: PfDHODH enzyme inhibitors, primary screen, biochemical, C-terminal His tag, absorbance 600 nm (AID 1175); details: DCIP absorbance 600 nm, higher = more signal, called active from +8 up or from −8 down;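 also: recombinant parasite enzyme with a five histidine tag at its C terminus; test concentration not given here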
Chain of Dihydroorotate dehydrogenase (quinone), mitochondrial (Plasmodium falciparum (isolate 3D7)) (Q08210 whole entry, looked up): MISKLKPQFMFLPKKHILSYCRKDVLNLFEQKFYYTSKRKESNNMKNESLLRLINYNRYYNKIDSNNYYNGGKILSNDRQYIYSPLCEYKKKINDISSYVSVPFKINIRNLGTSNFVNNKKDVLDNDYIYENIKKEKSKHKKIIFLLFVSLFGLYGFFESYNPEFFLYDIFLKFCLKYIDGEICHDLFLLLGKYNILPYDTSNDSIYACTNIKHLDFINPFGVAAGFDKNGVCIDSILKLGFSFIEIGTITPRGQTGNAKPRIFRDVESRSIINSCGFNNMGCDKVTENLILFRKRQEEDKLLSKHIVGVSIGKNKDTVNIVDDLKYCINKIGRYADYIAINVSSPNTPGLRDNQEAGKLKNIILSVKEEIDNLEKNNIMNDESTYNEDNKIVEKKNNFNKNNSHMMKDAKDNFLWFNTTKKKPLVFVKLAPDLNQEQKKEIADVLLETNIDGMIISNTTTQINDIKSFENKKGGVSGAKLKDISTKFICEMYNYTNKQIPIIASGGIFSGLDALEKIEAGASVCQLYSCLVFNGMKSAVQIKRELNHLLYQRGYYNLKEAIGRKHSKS

[15] = P. aeruginosa biofilm formation inhibitors, primary screen, strain PAO1, LB-PBS medium, absorbance 600 nm (AID 1176); also: test concentration not given here; details: P. aeruginosa PAO1 growth/biofilm, A600, 12 h; higher = more signal
[16] = S. cerevisiae RM11-1a growth modifiers, primary screen, strain RM11-1a, OD600, basal, 24 h (AID 1177); details: OD600, 24 h, higher = more signal, called active from +8 up or from −8 down;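 also: cultures grown under basal conditions with no added stressor; test concentration not given here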
[17] = E. coli acrAB mutant growth effects, primary screen, E. coli filamentation inducers, strain DRC39, OD650, 24 h (AID 1178); details: higher = more signal, called active from +8 up or from −8 down;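 also: growth measured as culture turbidity by optical density at 650 nm; test concentration not given here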
[18] = E. coli acrAB mutant growth effects, primary screen, E. coli filamentation inducers, strain DRC39, OD650, 48 h (AID 1179);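 also: screen aims at cell division blockers that make cells filament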; details: E. coli DRC39 delta-acrAB growth, higher = more signal, called active from +8 up or from −8 down
[19] = RPMI8226 myeloma cell viability, profiling panel, resazurin fluorescence, basal, 24 h, PK04 Diversity Set (AID 1180); details: higher = more signal;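 also: RPMI8826 multiple myeloma cell line at 5000 cells per well; test concentration not given here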
[20] = molecular target: E3 ubiquitin-protein ligase XIAP (Homo sapiens) (UniProt P98170); assay: XIAP binders, primary screen, biophysical, small-molecule microarray, fluorescence 635 nm (AID 1181); details: small-molecule microarray binding, higher = more signal;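 also: score merges 667 nm emission and signal to noise over triplicate slides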
Chain of E3 ubiquitin-protein ligase XIAP (Homo sapiens) (P98170 whole entry, looked up): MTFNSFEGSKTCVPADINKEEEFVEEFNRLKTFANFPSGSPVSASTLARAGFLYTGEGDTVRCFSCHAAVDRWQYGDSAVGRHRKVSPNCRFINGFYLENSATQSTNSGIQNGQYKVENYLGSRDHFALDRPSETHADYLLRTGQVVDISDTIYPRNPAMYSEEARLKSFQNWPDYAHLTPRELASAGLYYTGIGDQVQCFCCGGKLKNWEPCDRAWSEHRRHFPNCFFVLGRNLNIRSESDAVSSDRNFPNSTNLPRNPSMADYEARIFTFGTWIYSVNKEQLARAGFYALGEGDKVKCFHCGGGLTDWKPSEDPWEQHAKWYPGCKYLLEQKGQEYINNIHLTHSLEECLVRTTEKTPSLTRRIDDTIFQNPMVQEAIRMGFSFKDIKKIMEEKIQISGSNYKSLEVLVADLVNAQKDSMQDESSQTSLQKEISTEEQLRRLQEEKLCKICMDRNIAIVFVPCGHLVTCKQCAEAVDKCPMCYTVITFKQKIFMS

Compound CCOC(=O)C=Cc1cc([N+](=O)[O-])ccc1O has a z-score [1] of -0.563, a z-score [2] of 1.39 and a z-score [3] of -1.27. It also gave a z-score [4] of 0.112, a z-score [5] of -2.29 and a z-score [6] of -1.91. The z-score [7] was 0.428 (inactive), the z-score [8] was -0.403 and the z-score [9] was -0.889. For the same compound, the z-score [10] was 0.384 (inactive), the z-score [11] was -0.495 and the z-score [12] was -4.86 (inactive). The z-score [13] was -0.912 (inactive), the composite z-score [14] was -4.74 (inactive) and the z-score [15] was -0.501 (inactive). The z-score [16] was 0.11 (inactive), the z-score [17] was -0.238 (inactive) and the z-score [18] was -1.13 (inactive). The z-score [19] was -0.688 and the composite z-score [20] was 0.193.

Compound CS(=O)(=O)CCOC(=O)C1=CC(CCCO)=CC(c2ccc(CN3CCCC3)cc2)N(Cc2cc3c(cc2Br)OCO3)C=C1C(=O)OCCS(C)(=O)=O (stereo not given) has a z-score [1] of 1.94, a z-score [2] of -0.0958 and a z-score [3] of -0.0078. For the same compound, the z-score [4] was -0.315, the z-score [5] was 0.0614 and the z-score [6] was 3.02. The z-score [7] was 0.771 (inactive), the z-score [8] was 0.00988 and the z-score [9] was 1.29. The z-score [10] was 0.778 (inactive), the z-score [11] was 0.0305 and the z-score [12] was -3.3 (inactive). For the same compound, the z-score [13] was 0.56 (inactive), the composite z-score [14] was -4.55 (inactive) and the z-score [15] was -0.66 (inactive). For the same compound, the z-score [16] was 0.526 (inactive), the z-score [17] was 0.549 (inactive) and the z-score [18] was 0.325 (inactive). It also gave a z-score [19] of 1.31 and a composite z-score [20] of -0.0773.

With C=CCOC(=O)[C@@H]1[C@H]2C(=O)O[C@H](c3ccccc3)[C@H](c3ccccc3)N2[C@H](c2ccc(OCCOC(=O)[C@@H]3C[C@@H]4C(=O)N[C@@H](Cc5ccccc5)C(=O)N4[C@@H]3c3ccc(O)cc3)cc2)[C@@]12C(=O)Nc1ccc(I)cc12 the z-score [1] was -1.09, the z-score [2] was 1.39 and the z-score [3] was 0.1. The z-score [4] was 0.67, the z-score [5] was -0.645 and the z-score [6] was -1.56. The z-score [7] was 0.865 (inactive), the z-score [8] was -0.451 and the z-score [9] was -1.38. The z-score [10] was 0.128 (inactive), the z-score [11] was -0.437 and the z-score [12] was 0.963 (inactive). The z-score [13] was 0.372 (inactive), the composite z-score [14] was -0.0246 (inactive) and the z-score [15] was 2.1 (inactive). The z-score [16] was 1.91 (inactive), the z-score [17] was -0.0033 (inactive) and the z-score [18] was -1.53 (inactive). The z-score [19] was 0.411 and the composite z-score [20] was 0.104.

With O=C1NC(=O)C2C1C=CC(C(O)c1cccc3ccccc13)N2Nc1ccccn1 (stereo not given) the z-score [1] was 0.428, the z-score [2] was -0.608 and the z-score [3] was -0.32. It also gave a z-score [4] of 0.002, a z-score [5] of -0.0565 and a z-score [6] of 0.15. For the same compound, the z-score [7] was -0.0987 (inactive), the z-score [8] was -0.216 and the z-score [9] was -0.184. The z-score [10] was -0.721 (inactive), the z-score [11] was -0.692 and the z-score [12] was 0.268 (inactive). The z-score [13] was -1.74 (inactive), the composite z-score [14] was 0.305 (inactive) and the z-score [15] was 0.226 (inactive). The z-score [16] was 0.798 (inactive), the z-score [17] was -0.334 (inactive) and the z-score [18] was 0.638 (inactive). It also gave a z-score [19] of -0.94 and a composite z-score [20] of 0.276.

For COc1ccc(C(O)C2C=CC3C(=O)NC(=O)C3N2Nc2ccccn2)c2ccccc12 (stereo not given), the z-score [1] was 0.606, the z-score [2] was -1.17 and the z-score [3] was 0.384. It also gave a z-score [4] of -0.178, a z-score [5] of 0.384 and a z-score [6] of -1.11. For the same compound, the z-score [7] was 0.296 (inactive), the z-score [8] was -0.905 and the z-score [9] was -0.143. The z-score [10] was -0.703 (inactive), the z-score [11] was -1.07 and the z-score [12] was -0.33 (inactive). For the same compound, the z-score [13] was -0.782 (inactive), the composite z-score [14] was 0.977 (inactive) and the z-score [15] was 1.26 (inactive). The z-score [16] was 0.75 (inactive), the z-score [17] was -0.272 (inactive) and the z-score [18] was -0.571 (inactive). The z-score [19] was -1.24 and the composite z-score [20] was 0.246.

For CN1C(=O)C2C=CC(C(O)c3cc(C(F)(F)F)cc(C(F)(F)F)c3)N(N3CCCCC3)C2C1=O (stereo not given), the z-score [1] was 0.704, the z-score [2] was 0.421 and the z-score [3] was 0.499. For the same compound, the z-score [4] was -1.02, the z-score [5] was -0.533 and the z-score [6] was -0.672. For the same compound, the z-score [7] was -0.205 (inactive), the z-score [8] was 0.462 and the z-score [9] was -0.444. The z-score [10] was 0.113 (inactive), the z-score [11] was -0.55 and the z-score [12] was 1.36 (inactive). The z-score [13] was -0.136 (inactive), the composite z-score [14] was 0.929 (inactive) and the z-score [15] was 0.049 (inactive). For the same compound, the z-score [16] was 2.29 (inactive), the z-score [17] was -0.289 (inactive) and the z-score [18] was -0.795 (inactive). For the same compound, the z-score [19] was 0.493 and the composite z-score [20] was -0.295.

For CCCC[C@@H]1C[C@H]1[C@@H](NC(=O)c1ccco1)c1ccc(Cl)cc1, the z-score [1] was -2.3, the z-score [2] was -0.679 and the z-score [3] was -0.746. The z-score [4] was -1.95, the z-score [5] was -2.24 and the z-score [6] was 2.38. For the same compound, the z-score [7] was -0.732 (inactive), the z-score [8] was -0.318 and the z-score [9] was -1.37. For the same compound, the z-score [10] was 0.473 (inactive), the z-score [11] was -0.653 and the z-score [12] was 1.44 (inactive). The z-score [13] was 0.134 (inactive), the composite z-score [14] was -0.284 (inactive) and the z-score [15] was 0.343 (inactive). The z-score [16] was 0.657 (inactive), the z-score [17] was -0.181 (inactive) and the z-score [18] was 0.16 (inactive). For the same compound, the z-score [19] was -0.0142 and the composite z-score [20] was -0.124.

Work on COCCOC(=O)N1C(=O)[C@@]2(c3cc(C#CC4=CCCCC4)ccc31)[C@H](C(=O)Nc1nc3ccccc3s1)[C@H]1C(=O)O[C@H](c3ccccc3)[C@H](c3ccccc3)N1[C@@H]2c1ccccc1OCCO yielded a z-score [1] of -0.812, a z-score [2] of 2.14 and a z-score [3] of -0.789. For the same compound, the z-score [4] was -1.59, the z-score [5] was -2.27 and the z-score [6] was -2.7. The z-score [7] was -0.2 (inactive), the z-score [8] was -0.849 and the z-score [9] was -1.29. The z-score [10] was 0.163 (inactive), the z-score [11] was 0.444 and the z-score [12] was 0.794 (inactive). For the same compound, the z-score [13] was -0.386 (inactive), the composite z-score [14] was 1.37 (inactive) and the z-score [15] was 1.16 (inactive). The z-score [16] was 1.99 (inactive), the z-score [17] was -0.653 (inactive) and the z-score [18] was -0.883 (inactive). It also gave a z-score [19] of -0.575 and a composite z-score [20] of -0.05.

CC(C)(C)OC(=O)CC[C@@]1(C(=O)NCC(O)CO)N=C(c2ccc(OCCCO)cc2)O[C@@H]1c1ccccc1N=[N+]=[N-] (stereo not given in full) gave a z-score [1] of 1.79, a z-score [2] of -0.309 and a z-score [3] of 1.34. For the same compound, the z-score [4] was -0.312, the z-score [5] was 0.0549 and the z-score [6] was 1.73. For the same compound, the z-score [7] was 2.9 (inactive), the z-score [8] was 0.11 and the z-score [9] was -0.884. For the same compound, the z-score [10] was 0.642 (inactive), the z-score [11] was 0.486 and the z-score [12] was -0.69 (inactive). For the same compound, the z-score [13] was -1.26 (inactive), the composite z-score [14] was 0.536 (inactive) and the z-score [15] was -0.127 (inactive). For the same compound, the z-score [16] was 0.151 (inactive), the z-score [17] was 0.4 (inactive) and the z-score [18] was 1.65 (inactive). For the same compound, the z-score [19] was 0.576 and the composite z-score [20] was 0.201.
